According to PubChem BioAssay:

experiment: reversal of MRP1-mediated doxorubicin resistance, pilot screen, H69AR cells, doxorubicin co-treatment (AID 601); conditions: H69AR cells, CellTiter-Glo, 72 h; compound alone cytotoxicity; at 10 µM

First: CN(Cc1cccs1)c1ncnc2sccc12
Second: c1csc(-c2nc3nc4ccccc4nc3n2Cc2ccc3c(c2)OCO3)c1
The viability of the first is higher: 92.4% for the first, 78% for the second.

First: CCOC(=O)N1CCN(C(=O)CN(c2ccc(C)cc2)S(=O)(=O)c2c(C)noc2C)CC1
Second: Cc1n[nH]c(C)c1S(=O)(=O)N1CCN(c2ccccn2)CC1
The viability of the first is lower: 86.1% for the first, 103% for the second.

Compared with `Cc1c2c(nc3nc4ccccc4n13)CC(C)(C)CC2=O`, `COCCOC(=O)C1=C(N)OC2=C(C(=O)CC(C)(C)C2)C1c1cccnc1` (stereo not given) is higher in viability: 70.9% for the first, 99% for the second.

Going from `COc1ccccc1OC(=O)c1ccc2nsnc2c1` to `COc1ccccc1Oc1coc2c(CN3CCN(C)CC3)c(O)ccc2c1=O`, the viability falls from 100% to 99.5%.

Going from `CCN(CCCNC(=O)c1cn(CC)c2ccc(S(=O)(=O)N(C)C)cc2c1=O)c1cccc(C)c1` to `Cc1ccc(S(=O)(=O)N(C)Cc2cc3ccccc3[nH]c2=O)cc1`, the viability rises from 80% to 91.5%.

Going from `O=C(O)C1CC(=O)N(c2ccc(OCc3ccccc3Cl)cc2)C1` (stereo not given) to `O=C(Nc1ccccc1N1CCN(c2ccc(F)cc2)CC1)c1ccccc1`, the viability rises from 90% to 93.8%.

First: C=CCOc1ccc(C2C(C(=O)c3ccco3)=C(O)C(=O)N2Cc2cccnc2)cc1 (stereo not given)
Second: Cc1nc(C)c(C(=O)C2=C(O)C(=O)N(CCN3CCOCC3)C2c2cccnc2)s1 (stereo not given)
The viability of the first is lower: 90.9% for the first, 97.4% for the second.

Going from `[N-]=[N+]=CC(=O)CC(c1ccccc1)N1C(=O)c2ccccc2C1=O` (stereo not given) to `Cn1c(=O)c2c(nc(NCCc3ccccc3)n2CC(=O)NCCc2ccccc2)n(C)c1=O`, the viability falls from 103% to 79%.

Compared with `CCC1(c2ccc(F)cc2)NC(=O)N(CC(=O)c2ccc[nH]2)C1=O` (stereo not given), `Cc1cc(Br)ccc1NC(=O)CCN1C(=O)c2ccncc2C1=O` is lower in viability: 96.6% for the first, 95.6% for the second.

Compared with `c1ccc(Cc2ccc(OCCn3cncn3)cc2)cc1`, `Cc1cccc(Nc2nc3c(c(=O)n(C)c(=O)n3C)n2Cc2ccccc2)c1` is higher in viability: 95% for the first, 96.6% for the second.

Compared with `Cc1nn(C)c(C)c1CNC(=O)c1cc2n(n1)C(C(F)(F)F)CC(c1cccs1)N2` (stereo not given), `COC(=O)c1cc2ccsc2n1CC(=O)Nc1cc(C)cc(C)c1` is lower in viability: 112% for the first, 84.8% for the second.

Compared with `COc1ccc(CNc2nc3nc(C)cc(C)n3n2)cc1OC`, `COc1ccc(-c2noc(-c3cc(Cl)ccc3Cl)n2)cc1OC` is lower in viability: 108% for the first, 107% for the second.

Compared with `CCOC(=O)c1ccc(N2C(=O)C3CC=CCC3C2=O)cc1` (stereo not given), `CCOC(=O)c1cnc(-n2nc(C)cc2C)nc1Nc1cccc(C(C)=O)c1` is lower in viability: 99.3% for the first, 88% for the second.

Compared with `CC(C(=O)NCCCN1CCOCC1)n1cccc1C(=O)c1ccccc1` (stereo not given), `CCN1CCN(CCCNC(=O)C2c3ccccc3C(=O)N(C)C2c2ccc(OC)cc2)CC1` (stereo not given) is higher in viability: 95% for the first, 110% for the second.

Going from `Cc1nc(NC2=NCN(CC3CCCO3)CN2)nc2ccccc12` (stereo not given) to `Fc1ccc(NCc2nnc(SCc3nnc(-c4ccccc4)o3)n2CC2CCCO2)cc1` (stereo not given), the viability falls from 85.1% to 78.9%.

First: CC(C)(C)NCc1cc2ccccc2[nH]c1=O
Second: CC(C)CCN1CC(C(=O)NCc2ccccc2)CC1=O (stereo not given)
The viability of the first is higher: 93.2% for the first, 92.6% for the second.

Compared with `CCC(=O)Nc1ccc(Cl)c(NC(=O)C(C)C)c1`, `Cc1ccc(NC(=O)CCC(=O)OCC(F)(F)C(F)F)cc1` is lower in viability: 111% for the first, 103% for the second.

Going from `COc1ccc(-c2nnc(SCC#N)o2)cc1` to `Cc1oc(-c2ccc(Cl)cc2)nc1CS(=O)CC(=O)NCCCN(C)C1CCCCC1` (stereo not given), the viability falls from 103% to 87.1%.

Compared with `CN(C)c1ccc2c(c1)OC(N)=C(C#N)C2c1cccc(F)c1` (stereo not given), `O=C1Nc2ccccc2OC1CC(=O)N1CCCC1` (stereo not given) is higher in viability: 34.7% for the first, 102% for the second.

Going from `CC1CCN(S(=O)(=O)c2ccc3[nH]cc(C(=O)NCCN4CCOCC4)c(=O)c3c2)CC1` to `CC(=O)N1CCN(c2ccc(S(=O)(=O)N3CCCCC3)cn2)CC1`, the viability falls from 96.4% to 88.6%.
